Our source for the growth values is PubChem BioAssay (NCI).

Among the test systems are HCT-15 colon; HT29 colon; SNB-75 CNS; U251 CNS; PC-3 prostate; SK-MEL-5 melanoma; UACC-62 melanoma; LOX IMVI melanoma; SK-MEL-28 melanoma; SNB-19 CNS.
Common to all, as to test: NCI-60 one-dose screen, 48 h (100 = growth as untreated, 0 = no growth, -100 = all killed)
Settings in all cases: 10 µM unless noted

Compounds without any hit were thinned out: in the full panel of roughly 83,000, 20% have a hit.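 Negative percent growth values reflect cell death: -40 means 40% of the cells present at the start died, and -100 means all died.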 Values without a mark were called inactive. Activity calls are given as the source filed them. How the source made its calls: active means growth percent below 10; inactive means the rest.

As for `C#C[C@]1(O)CC[C@H]2[C@@H]3CC=C4c5nc(N)sc5CC[C@]4(C)[C@H]3CC[C@@]21C`, the growth in the assay with HCT-15 colon was 42.4%; in the assay with HT29 colon it was 41.6%; with SNB-75 CNS, -5.36% (active); with U251 CNS, 38.1%; with PC-3 prostate, 47.5%; in the assay on SK-MEL-5 melanoma, 60.4%. For the same compound, the growth was 30.3% in the assay with UACC-62 melanoma, 55.4% in the assay on LOX IMVI melanoma and 57.1% in the assay on SK-MEL-28 melanoma.

Take `CC(C)C1=NOC(=O)C1=Cc1cn(-c2ccccc2)nc1-c1ccc(Cl)cc1`: the growth in the assay with HCT-15 colon is 64.9%; with HT29 colon it was 67.9%; with SNB-75 CNS it was 83.8%; in the assay on U251 CNS, 71.1%; in the assay on PC-3 prostate, 78.7%; with SK-MEL-5 melanoma, 83.2%. For the same compound, the values for the growth in the assay with UACC-62 melanoma, in the assay on LOX IMVI melanoma and with SK-MEL-28 melanoma were 75.6%, 6.02% (active) and 84.9%, respectively.

For `CC1(C)CC[C@]2(C(=O)O)CC[C@]3(C)C(=CC[C@@H]4[C@@]5(C)C/C(=C/c6ccco6)C(=O)C(C)(C)[C@@H]5CC[C@]43C)[C@@H]2C1`, the growth in the assay on HCT-15 colon was -38.6% [100 µM] (active); with HT29 colon, -56.7% [100 µM] (active); in the assay with SNB-75 CNS, -15.6% [100 µM] (active); in the assay with U251 CNS it was -36.1% [100 µM] (active); in the assay on PC-3 prostate, -16% [100 µM] (active); in the assay with SK-MEL-5 melanoma, -75.8% [100 µM] (active). Moreover, the growth with UACC-62 melanoma was -89.7% [100 µM] (active); with LOX IMVI melanoma it was -95.1% [100 µM] (active); in the assay with SK-MEL-28 melanoma it was -79.5% [100 µM] (active).

With `COc1ccc(NC(=S)NNc2ccc(-c3ccc(OC)c(OC)c3)nn2)cc1`, the growth is 107% in the assay with HCT-15 colon; 109% in the assay with HT29 colon; 74.4% in the assay on SNB-75 CNS; 76.6% in the assay on U251 CNS; 104% in the assay on PC-3 prostate; 101% in the assay on SK-MEL-5 melanoma. Besides, the figures for the growth in the assay on UACC-62 melanoma, in the assay on LOX IMVI melanoma and with SK-MEL-28 melanoma were 102%, 97.8% and 113%, respectively.

For the compound `O=C(O)CSCc1nnc2n(Cc3ccccc3)c(=O)c3c4c(sc3n12)CCCC4`, the growth in the assay with HCT-15 colon was 101%; in the assay with HT29 colon, 111%; in the assay on SNB-75 CNS, 87.4%; with U251 CNS, 102%; in the assay with PC-3 prostate, 101%; in the assay with SK-MEL-5 melanoma, 103%. The results for the growth in the assay with UACC-62 melanoma, in the assay with LOX IMVI melanoma and in the assay with SK-MEL-28 melanoma were 75.4%, 88.1% and 131%, respectively.

For `Cn1cc(-c2nnc(-c3cn(C)c4ncc(Br)cc34)o2)c2ccccc21`, the growth with HCT-15 colon is 53.3%; with HT29 colon it was 87.7%; in the assay with SNB-75 CNS, 65.8%; in the assay on U251 CNS it was 94.3%; in the assay on PC-3 prostate, 77.2%; with SK-MEL-5 melanoma, 80.1%. Moreover, the growth is 70.8% in the assay with UACC-62 melanoma, 92.3% in the assay on LOX IMVI melanoma and 91.7% with SK-MEL-28 melanoma.

On to `CC(C)C1=NOC(=O)C1=Cc1cn(-c2ccccc2)nc1-c1ccc(Br)cc1`, for which the growth is 74.3% with HCT-15 colon; 60.3% in the assay with HT29 colon; 90.3% with SNB-19 CNS; 73.7% in the assay on U251 CNS; 82.3% in the assay with PC-3 prostate; 97.2% in the assay with SK-MEL-5 melanoma. In addition, the growth was 76.1% in the assay with UACC-62 melanoma, 26.4% in the assay on LOX IMVI melanoma and 83.4% in the assay with SK-MEL-28 melanoma.

Take `ClC1=C(Cl)C(Cl)=C(Cl)C1=Cc1ccccc1`: the growth in the assay on HCT-15 colon was -55.1% (active); in the assay on HT29 colon, -30.1% (active); in the assay with SNB-75 CNS, -77% (active); with U251 CNS, -50.3% (active); in the assay with SK-MEL-5 melanoma, -95.8% (active); in the assay on UACC-62 melanoma, -77% (active). Further, the growth with LOX IMVI melanoma is -91.5% (active); with SK-MEL-28 melanoma it was -87.5% (active).

With `COc1ccc(C2CC(c3cc(OC)c(OC)c(OC)c3)=NN2C(C)=O)cc1OCC(=O)Nc1nc2ccc(C(F)(F)F)cc2s1` (stereo unspecified), the growth in the assay with HCT-15 colon is 76.2%; in the assay with HT29 colon it was 79.8%; with SNB-75 CNS it was 37%; with U251 CNS, 67%; in the assay on PC-3 prostate it was 67.8%; in the assay with SK-MEL-5 melanoma, 15.1%. Moreover, the growth was 52.5% in the assay with UACC-62 melanoma, 32.5% in the assay with LOX IMVI melanoma and 65.5% in the assay on SK-MEL-28 melanoma.

On to `Cc1cc(C)c(-c2cc(O)c(-c3c(C)cc(C)cc3C)cc2O)c(C)c1`, for which the growth is 23.6% in the assay with HCT-15 colon; 8.84% (active) in the assay on HT29 colon; -10.3% (active) in the assay on SNB-75 CNS; 25.2% with U251 CNS; 43.2% with PC-3 prostate; 25.5% in the assay on SK-MEL-5 melanoma. The growth is 34.2% with UACC-62 melanoma, 41.8% in the assay with LOX IMVI melanoma and 42.8% in the assay with SK-MEL-28 melanoma.

With `CCc1ccc(-c2ccc(COc3ccc(CC4SC(=O)NC4=O)cc3)cc2)cc1` (stereo unspecified), the growth in the assay with HCT-15 colon was 56.4%; in the assay on HT29 colon, 103%; in the assay on SNB-75 CNS, 76.2%; with U251 CNS, 72.8%; with PC-3 prostate it was 65.6%; in the assay on SK-MEL-5 melanoma, 39.8%. The results for the growth in the assay on UACC-62 melanoma, with LOX IMVI melanoma and in the assay with SK-MEL-28 melanoma were 60.2%, 63.3% and 85%, respectively.

Consider `Cc1ccc(N)c(O)c1`, for which the growth was 83.8% in the assay with HCT-15 colon; 95.8% in the assay with HT29 colon; 32.7% with SNB-75 CNS; 92.7% in the assay on U251 CNS; 75.8% with PC-3 prostate; 96.1% with SK-MEL-5 melanoma. The growth is 101% with UACC-62 melanoma, 86.6% in the assay on LOX IMVI melanoma and 103% with SK-MEL-28 melanoma.

Consider `OC(c1ccc(Cl)cc1)(c1ccc(Cl)cc1)C(O)(c1ccc(Cl)cc1)c1ccc(Cl)cc1`, for which the growth was 33.8% in the assay with HCT-15 colon; 24% in the assay on HT29 colon; 27.8% in the assay on SNB-75 CNS; 46.6% with U251 CNS; 33.5% in the assay on PC-3 prostate; 71.7% in the assay on SK-MEL-5 melanoma. In addition, the growth in the assay on UACC-62 melanoma was 50.8%; in the assay on LOX IMVI melanoma, 11.2%; in the assay with SK-MEL-28 melanoma, 73.7%.
